# The list is not random: actives were taken first. Their share in the collection is about 3%.
# LDHA inh = LDHA (human) enzyme inhibition; P00338; purified LDHA, NADH/diaphorase-resazurin fluorescence; active compounds read low; activity change, % (values are at about 110 or 230 µM); 480,000 tested, 0.15% active; in the data active = activity change below about -30%; inconclusive = mostly about -25% to -30%;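 note: plate controls were DMSO wells for no effect and wells without enzyme for full effect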
#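 Enzyme activity of human lactate dehydrogenase 5 (2 nM; 0.06 mM NADH, 0.2 mM pyruvate, 5 min, RT) is measured via a resazurin/diaphorase fluorescence readout of residual NADH.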
# ALOX12 inh = blocks human arachidonate 12S-lipoxygenase; P18054; purified 12hLO, xylenol orange hydroperoxide absorbance; Potency, µM (highest dose often 108 µM), for inactives: at the highest dose activity change, negative = inhibition, most hits filed as inhibitors; 580,000 tested, 1.1% active; active = well fitted inhibition curve with a large enough effect; inconclusive = small, poorly fitted or top-dose-only effect, or another doubt; inactive = no such curve, though single readings can be large or run the other way; note: potency is the fitted concentration of half-maximal effect; % is set by controls: 0 for no effect and ±100 for the full control effect
#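 Purified human 12hLO at 150 nM in 25 mM Hepes, 0.01% Triton X-100, pH 7.0, preincubated 15 min at room temperature with compound. Reaction started with 40 uM arachidonic acid, 30 min at room temperature. Hydroperoxide measured by Fe-xylenol orange, 573/405 nm absorbance ratio.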
# KCNH2 3.1 inh = KCNH2 3.1 (human) potassium channel inhibition. 340,000 tested, 0.95% active. U2OS KCNH2 3.1, thallium flux FluxOr; active compounds read low. activity change, % (tested at about 1.8 µM);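 active = maximum activity change below -70%; inconclusive = maximum activity change from -70% to -50%; inactive = maximum activity change above -50%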;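 note: thallium influx rate constant from kinetic fluorescence after stimulation buffer; % is set by controls: 0 for no effect and ±100 for the full control effect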
#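 Thallium flux read-out: FluxOr dye with Red40 quencher in HBSS/HEPES, 45 min at RT. Rate constants from kinetic reads were normalized to positive and negative DMSO controls. Cells: U2OS virally expressing the 3.1 isoform.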
# hERG WT inh = blocks the wildtype human KCNH2 potassium channel; AID 720551; activity change, % at 1.84 µM; U2OS, BacMam KCNH2, thallium flux FluxOr; active compounds read low; Q12809; 340,000 tested, 0.37% active;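 active = maximum activity change below -70%; inconclusive = maximum activity change between -70% and -50%; inactive = maximum activity change above -50%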; note: % is set by controls: 0 for no effect and ±100 for the full control effect
# Target sequence (Q12809 whole entry, looked up): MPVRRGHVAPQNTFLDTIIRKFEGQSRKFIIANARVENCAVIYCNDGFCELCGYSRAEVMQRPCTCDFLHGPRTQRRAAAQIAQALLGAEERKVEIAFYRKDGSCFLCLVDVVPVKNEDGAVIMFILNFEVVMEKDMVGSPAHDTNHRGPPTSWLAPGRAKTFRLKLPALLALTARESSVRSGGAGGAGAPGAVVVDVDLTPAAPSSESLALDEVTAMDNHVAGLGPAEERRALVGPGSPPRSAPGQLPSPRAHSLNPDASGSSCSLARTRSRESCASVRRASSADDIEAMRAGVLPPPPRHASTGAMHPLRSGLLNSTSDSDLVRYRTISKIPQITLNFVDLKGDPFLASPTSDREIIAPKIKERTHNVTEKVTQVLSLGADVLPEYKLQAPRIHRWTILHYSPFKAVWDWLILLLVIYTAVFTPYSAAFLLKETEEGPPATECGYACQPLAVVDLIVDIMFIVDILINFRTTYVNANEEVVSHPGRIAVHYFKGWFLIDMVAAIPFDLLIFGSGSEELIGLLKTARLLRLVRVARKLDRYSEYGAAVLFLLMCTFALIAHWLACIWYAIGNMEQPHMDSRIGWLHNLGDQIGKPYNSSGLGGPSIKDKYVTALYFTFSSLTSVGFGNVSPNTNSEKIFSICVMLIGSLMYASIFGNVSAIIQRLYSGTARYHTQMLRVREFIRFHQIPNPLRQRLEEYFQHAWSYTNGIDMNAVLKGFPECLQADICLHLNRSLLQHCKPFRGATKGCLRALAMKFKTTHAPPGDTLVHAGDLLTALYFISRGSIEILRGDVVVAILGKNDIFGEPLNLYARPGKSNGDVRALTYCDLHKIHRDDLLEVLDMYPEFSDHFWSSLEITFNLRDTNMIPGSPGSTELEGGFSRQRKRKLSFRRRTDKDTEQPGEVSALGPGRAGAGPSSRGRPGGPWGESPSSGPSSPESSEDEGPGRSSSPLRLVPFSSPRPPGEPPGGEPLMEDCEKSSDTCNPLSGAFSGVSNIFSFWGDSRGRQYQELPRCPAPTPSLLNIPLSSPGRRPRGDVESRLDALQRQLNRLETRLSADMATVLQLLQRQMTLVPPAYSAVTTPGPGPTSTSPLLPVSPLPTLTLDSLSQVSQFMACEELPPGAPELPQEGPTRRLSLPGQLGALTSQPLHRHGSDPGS
#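 U2OS cells were transduced with wild-type KCNH2 virus (2.03 x 10^8 / mL) for 4 h at room temperature, then cultured overnight at 37 C. Thallium flux was read with FluxOr dye. Rate constants were normalized to DMSO controls.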
# BCR signal inh = chronic active BCR signaling inhibition | ABC-DLBCL IkBa-CBG/CBR reporter, luminescence ratio, 4 h | Potency, µM (titrated, usually from 46.1 µM), without a hit: top-dose activity change, negative = inhibition, most hits filed as inhibitors | 340,000 tested, 0.05% active | AID 493014; active = well fitted inhibition curve with a large enough effect in the signal ratio, with a control signal flat, not every such curve was filed as active; inconclusive = small, poorly fitted or top-dose-only effect, or effect the other way, or a change in a side signal; the % refers to the signal ratio;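 note: potency is the fitted concentration of half-maximal effect; plate controls were basal doxycycline-induced cells for no effect and cells given 10 µM MG132 for full effect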
#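 Concentration-response series (up to 46 uM) were applied to TMD8 dual-reporter cells for 4 h at 37C with doxycycline. Green/red ratio, after filter-overlap correction, defined %Activity; red signal alone was normalised to basal cells and zero luminescence.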
# ClpP mod = qHTS Assay for Activators of ClpP | AID 651965, 2013 | Potency, µM (titrated, usually from 57.5 µM), without a hit: top-dose activity change, negative = active | 340,000 tested, 1.9% active | ATP-dependent Clp protease proteolytic subunit (Bacillus subtilis (strain 168)), P80244 | purified B. subtilis ClpP, FRET peptide cleavage, 20 min; active = well fitted falling curve with a large enough effect; inconclusive = small, poorly fitted or top-dose-only effect; inactive = no such curve, though single readings can be large or run the other way; note: potency is the fitted concentration of half-maximal effect; the source files actives as falling curves though it sought activators and does not explain the sign; nearly all actives have a fitted effect of over 65% in size
#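 Purified B. subtilis ClpP, 10 microg/mL final in Tris/HCl pH8 with KCl, BSA, glycerol and Tween-20, cleaved an Abz/nitrotyrosine-quenched decapeptide. Fluorescence (ex 320, em 430) was read at 0 and 20 min at room temperature. Delta was normalized to 5.8 microM ADEP and DMSO/no-enzyme controls.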
# * marks the source's active call; other numbers are inactive results; ? = inconclusive; nt = not tested or not shown; ! = not active in a repeat; [ ] = dose if it differs, or a comment.
SMILES,LDHA inh,ALOX12 inh,KCNH2 3.1 inh,hERG WT inh,BCR signal inh,ClpP mod
COc1cc(CCN(C(C)=O)C2C(=O)Nc3ccccc3N=C2c2ccc3c(c2)OCO3)cc(OC)c1 (stereo not given),-0.5,2µM*,nt,nt,nt,-1.8%
Cc1ccc(CN2CCCCCCN(C)C(=O)[C@@H]3CCC[C@@H]32)s1,nt,128.7%,nt,nt,nt,nt
COc1ccc(CC(=O)NC2CCN(c3cc(-c4ccc(Cl)cc4)[nH]n3)C2)cc1OC (stereo not given),nt,-18.3%,nt,nt,nt,nt
CC1CC(C)CN(S(=O)(=O)c2ccc3c(c2)oc(=O)n3CC(=O)NCc2cccnc2)C1 (stereo not given),1.8,2.9%,-1.9,-157.0*,3.4%,-0.3%
O=C(OCC(=O)N1CCCCC1)c1cc(-c2cccs2)nc2ccccc12,-3.4,-2.6%,nt,nt,nt,nt
CC(=O)c1c(O)c2ccccc2n(C)c1=O,8.8,?,11.7,-0.7,-4.1%,1.0%
O=C(Nc1cccc(C(F)(F)F)c1)N1CCN(Cc2ccc(Cl)s2)CC1,-1.3,?,nt,nt,nt,nt
O=C1ON=C(c2ccc([N+](=O)[O-])cc2)/C1=C/c1ccccc1O,-42.6*,?,-5.7,-18.3,7.3%,nt
Cc1cccc(C(=O)N(Cc2ccc(C)o2)c2ccccn2)c1,2.9,-9.6%,nt,nt,nt,nt
COc1ccc(/C=C/C(=O)NCc2cn(C)nc2C)cc1COc1ccc(Cl)cc1Br,-10.8,0.0%,4.6,-3.3,4.2%,14.1µM*
COc1cnn(-c2cccc(Cl)c2)c(=O)c1Cl,0.1,-8.3%,-99.6*,-0.4,nt,1.3%
COc1cc(Cl)c(C)cc1NC(=O)c1cc(=O)n2c(nc3ccccc32)s1,-0.6,44.7µM*,nt,nt,nt,nt
COc1ccc2c(CSc3nnnn3-c3ccccc3)cc(=O)oc2c1,6.7,-64.9%,nt,nt,nt,nt
O=C(NCCN1CCN(Cc2ccccc2Cl)CC1)Nc1ccccc1,5.5,-29.3%,-10.6,18.6,-0.5%,1.7%
COc1ccc(C(=O)NC2CC3CCCC(C2)N3Cc2ccccc2)cc1 (stereo not given),-2.5,?,-2.8,33.6,-0.6%,nt
COc1ccc(NC(=O)c2cc(F)cc(F)c2)cc1Cl,-3.3,-27.4%,-22.2,-5.5,-6.3%,-0.9%
COC(=O)c1cc(N)ccc1N1CCOCC1,9.7,17.2%,nt,nt,nt,nt
N#CCCN1CCN(c2ccc(NC(=O)c3ccc(F)cc3)c(C(=O)O)c2)CC1,-21.3,5.1%,nt,nt,nt,nt
Fc1ccccc1CSCCNC(=S)Nc1ccccc1,2.8,35.5µM*,nt,nt,nt,nt
O=[N+]([O-])c1ccc(N/N=C\c2cccnc2)nc1,1.4,0.0%,-94.6*,nt,13.3%,0.1%
N=c1n(CCN2CCCC2)c2ccccc2n1CC(O)c1ccco1 (stereo not given),-12.0,-23.7%,-17.7,22.5,-13.6%,-0.1%
CSc1ccc(CN(C)CC(=O)Nc2ccccc2C(=O)NC2CC2)cc1,-1.2,28.9%,1.5,1.3,-11.9%,0.9%
C/C(=N\NC(=S)Nc1cccc(C)c1)c1cc2ccccc2o1,-5.2,35.5µM*,-4.5,-5.4,-0.2%,nt
CCCN(Cc1cc2cc(OC)ccc2[nH]c1=O)C(=O)c1ccncc1,0.4,2.5%,-1.6,-5.8,-17.6%,31.6µM*
CC(NC(=O)COc1cccc(Br)c1)C(=O)O (stereo not given),-10.1,-22.5%[57.4 µM],17.3,1.6,-8.0%,28.2µM*
SMILES,LDHA inh,ALOX12 inh,KCNH2 3.1 inh,hERG WT inh,BCR signal inh,ClpP mod
COc1ccc(-c2cc3ccc(OS(C)(=O)=O)cc3oc2=O)cc1OC,-0.3,11.2%,nt,nt,nt,nt
COc1cc(/C=C(/C#N)c2ccc(C(F)(F)F)cn2)ccc1O,6.4,8.91µM*,nt,nt,nt,nt
O=C(CCn1ccc2ccccc21)NC12CC3CC(CC(C3)C1)C2,-0.1,?,nt,nt,nt,nt
CC(C)NS(=O)(=O)c1cccc(C(=O)Nc2ccc(N3CCCCC3)c3ccncc23)c1,62.2,61.7%,nt,nt,nt,nt
CCCn1c(N)c(-c2csc(NC)n2)c(=O)n(C)c1=O,1.9,7.94µM*,nt,nt,nt,nt
N#Cc1ccccc1S(=O)(=O)N1CCN(C(=O)c2ccc(Cn3nnc4ccccc43)cc2)CC1,2.9,35.7%,nt,nt,nt,nt
O=C(Nc1cccc(-c2cccc(F)c2)c1)C1CCN(CC2CCOC2)CC1 (stereo not given),-4.0,29.5%,-78.7*,-43.5,2.2%,-2.8%
CCOC(=O)C1(Cc2cccc(F)c2)CCN(Cc2cn(CC)nc2C)CC1,-0.5,?,-1.0,2.3,1.9%,nt
c1ccc2nc(-c3nc4ccccc4[nH]3)ccc2c1,0.8,0.0%,-4.5,2.2,?,31.6µM*
O=C(CCCN1C(=O)c2ccccc2C1=O)NCCCn1ccnc1,-0.3,-5.7%,7.8,13.5,?,-10.8%
COc1ccccc1CNC(=O)CN(C)S(=O)(=O)c1cccc2cccnc12,-4.3,6.2%,-124.6*,-1.2,-3.4%,nt
Cc1cccc(N2CCC(N=CN(C)C)=N2)c1,8.9,44.7µM*,nt,10.3,-6.2%,nt
O=C(O)c1ccc(CNc2ccccc2C(=O)O)cc1,-0.7,1.1%,-12.1,-5.7,?,31.6µM*
CC(=O)N=c1nc(-c2ccccc2)n(-c2ccccc2)s1,-32.0*,nt,nt,nt,nt,-2.3%
O=C(Nc1cccc(-c2nc3c(s2)CCCC3)c1)C1CC1,12.6,?,nt,nt,nt,nt
O=C(CN1CCCCC1)Nc1nc(-c2ccccc2)c(-c2ccccc2)s1,1.9,1.1%,nt,nt,nt,nt
CCOc1ccc(-c2ccc3nnc(SCC(=O)NCC4CCCO4)n3n2)cc1 (stereo not given),-4.9,-6.5%,2.8,-1.3,1.4%,31.6µM*
c1ccc(N2CCN(c3nc(NCc4ccco4)c4ccccc4n3)CC2)cc1,0.2,?,-103.7*,-80.7*,?,?
CCN(CC)C(=O)CSc1nc(-c2ccco2)cc(C(F)(F)F)c1C#N,2.2,-0.6%,-5.9,0.1,0.2%,31.6µM*
Cc1ccc2[nH]cc(C=O)c2c1,1.5,8.1%,nt,nt,nt,nt
CCCn1cnc(NC(=O)NC2CC(C)(C)NC(C)(C)C2)n1,nt,9.9%,nt,nt,nt,nt
CC1=C(C(=O)OCc2ccccc2)C(/C=C/c2ccccc2)NC(=S)N1 (stereo not given),0.6,17.8µM*,-5.6,-3.3,9.9%,4.5%
COC(=O)c1cc(S(=O)(=O)NCc2ccccc2Cl)c[nH]1,-1.6,nt,0.3,26.7,-3.8%,-1.0%
Cc1cccc(NC(=O)CNC(=O)CCc2nc3sc4c(c3c(=O)[nH]2)CCCC4)c1C,-2.0,10µM*,6.2,-1.3,-1.7%,-23.8%
O=[N+]([O-])c1ccccc1N/N=C/c1cccc(O)c1O,2.4,-13.1%,-8.3,-12.7,?,0.8%
COCCCNCCC(CCC(C)C)c1ccc2c(c1)OCO2 (stereo not given),-12.4,?,?,?,-12.9%,-1.1%
